Measurements reported in PubChem BioAssay (EPA / NIEHS).
Activity calls are given as the source filed them. The calls were made as follows: active = hit-call score of the fitted dose curve at least 0.9, where 1 is the maximum; inactive = score below 0.9.

What was measured:
[1] = read-out: TIMP metallopeptidase inhibitor 2 (TIMP2), TIMP2 (gene 7077); test: BSK_KF3CT_TIMP2: BioMAP Diversity Plus: KF3CT Assay for TIMP metallopeptidase inhibitor 2 (TIMP2) Biomarker Activity (AID 2283071); details: primary human keratinocytes with fibroblasts; actives raise or lower the signal
Outline: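 Keratinocyte–fibroblast co-culture, 24 h exposure; TIMP-2 ELISA, DMSO-normalised bidirectional fit. Parallel SRB (0.1%, TCA-fixed, 560 nm) total-protein staining gauges cytotoxicity.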

[2] = read-out: Transforming growth factor beta 1 (TGFb1), TGFB1 (gene 7040); test: BSK_KF3CT_TGFb1: BioMAP Diversity Plus: KF3CT Assay for Transforming growth factor beta 1 (TGFb1) Biomarker Activity (AID 2283072); details: primary human keratinocytes with fibroblasts; actives raise or lower the signal
Outline: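 Signal changes in either direction, relative to DMSO, define activity here. TGF-b1 is read by ELISA from a human keratinocyte-fibroblast co-culture 24 h post-dose.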

[3] = read-out: C-C motif chemokine 2 (Homo sapiens) (UniProt P13500); test: BSK_KF3CT_MCP1: BioMAP Diversity Plus: KF3CT Assay for Monocyte Chemoattractant Protein 1 (MCP1/CCL2) Biomarker Activity (AID 2283073); details: primary human keratinocytes with fibroblasts; actives raise or lower the signal
Outline: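 ELISA readout of MCP-1 after 24 h chemical dosing of a human skin primary co-culture of keratinocytes and foreskin fibroblasts. Activity was fitted in both directions against DMSO.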

[4] = read-out: Matrix Metallopeptidase 9 (MMP9), MMP9 (gene 4318); test: BSK_KF3CT_MMP9: BioMAP Diversity Plus: KF3CT Assay for Matrix Metallopeptidase 9 (MMP9) Biomarker Activity (AID 2283074); details: primary human keratinocytes with fibroblasts; actives raise or lower the signal;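 as to AC50: MMP9 protein level quantified by ELISA in the co-culture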
Outline: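 Human keratinocyte/foreskin fibroblast co-culture; compound added; 24 h; MMP-9 by ELISA; bidirectional fit vs DMSO baseline.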

[5] = read-out: urokinase plasminogen activator (uPA), PLAU (gene 5328); test: BSK_KF3CT_uPA: BioMAP Diversity Plus: KF3CT Assay for urokinase plasminogen activator (uPA) Biomarker Activity (AID 2283075); details: primary human keratinocytes with fibroblasts; actives raise or lower the signal
Outline: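 ELISA readout of uPA, analyzed for signal gain or loss relative to DMSO, from a human primary keratinocyte–foreskin fibroblast co-culture measured 24 h after chemical treatment.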

CD40, CD40 (gene 958) [6] = test: BSK_LPS_CD40: BioMAP Diversity Plus: LPS Assay for CD40 Biomarker Activity (AID 2283076); details: primary human HUVEC with PBMC; actives raise or lower the signal
Outline: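 Cells were dosed, incubated 24 h, then assayed for CD40 by ELISA. Gain or loss of signal was analysed relative to DMSO controls. The culture paired human umbilical vein endothelium with peripheral blood mononuclear cells.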

[7] = read-out: E-selectin (Homo sapiens) (UniProt P16581); test: BSK_LPS_Eselectin: BioMAP Diversity Plus: LPS Assay for Eselectin Biomarker Activity (AID 2283077); details: primary human HUVEC with PBMC; actives raise or lower the signal
Outline: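 Primary human vascular co-culture (endothelium plus PBMC) was dosed with chemical, then E-selectin quantified by ELISA at 24 h. Endpoint values derive from bidirectional curve fitting relative to DMSO.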

[8] = read-out: Interleukin-8 (IL8), CXCL8 (gene 3576); test: BSK_LPS_IL8: BioMAP Diversity Plus: LPS Assay for Interleukin-8 (IL8) Biomarker Activity (AID 2283078); details: primary human HUVEC with PBMC; actives raise or lower the signal
Outline: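 Readout is IL-8 by ELISA, taken 24 h after compounds were added to LPS-stimulated endothelial/PBMC co-cultures. Both increases and decreases relative to DMSO control were scored through bidirectional fitting.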

[9] = BSK_LPS_SRB: Viability Assessment in the BioMAP Diversity Plus: LPS Assay (AID 2283079); details: primary human HUVEC with PBMC;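 also: total protein by sulforhodamine B absorbance as a cytotoxicity measure; measured one day after compound addition; fitted in both directions against DMSO so loss or gain of signal counts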
Outline: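 Readout is SRB absorbance at 560 nm (0.1% stain, TCA-fixed parallel cultures) as a total-protein cytotoxicity measure. Cells: primary human umbilical vein endothelium plus peripheral blood mononuclear cells, 24 h after chemical exposure; DMSO served as baseline.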

[10] = read-out: Monocyte Chemoattractant Protein-1 (MCP1), CCL2 (gene 6347); test: BSK_LPS_MCP1: BioMAP Diversity Plus: LPS Assay for Monocyte Chemoattractant Protein-1 (MCP1) Biomarker Activity (AID 2283081); details: primary human HUVEC with PBMC; actives raise or lower the signal
Outline: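 Human endothelial–PBMC co-cultures were dosed with chemical, then LPS-driven MCP-1 levels were quantified by ELISA at 24 h. Activity in either direction was fitted versus DMSO negative control.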

[11] = read-out: Macrophage colony-stimulating factor (MCSF), CSF1 (gene 1435); test: BSK_LPS_MCSF: BioMAP Diversity Plus: LPS Assay for Macrophage colony-stimulating factor (MCSF) Biomarker Activity (AID 2283083); details: primary human HUVEC with PBMC; actives raise or lower the signal
Outline: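 ELISA readout of M-CSF after 24 h compound exposure in a human endothelial/PBMC co-culture. Activity, in either direction, is fitted relative to DMSO vehicle.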

[12] = read-out: Tissue Factor, F3 (gene 2152); test: BSK_LPS_TissueFactor: BioMAP Diversity Plus: LPS Assay for Tissue Factor Biomarker Activity (AID 2283084); details: primary human HUVEC with PBMC; actives raise or lower the signal
Outline: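 ELISA signal for cell-surface Tissue Factor (CD142) was read 24 h after compound dosing of an LPS-stimulated human endothelial–PBMC primary co-culture. Gain or loss of signal was scored relative to DMSO.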

[13] = read-out: Tumor necrosis factor (Homo sapiens) (UniProt P01375); test: BSK_LPS_TNFa: BioMAP Diversity Plus: LPS Assay for Tumour Necrosis Factor alpha (TNFa) Biomarker Activity (AID 2283085); details: primary human HUVEC with PBMC; actives raise or lower the signal
Outline: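 Primary human vascular co-culture of HUVEC and PBMC; TNFa ELISA 24 h after treatment, analysed as increase or decrease relative to DMSO control.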

[14] = read-out: Vascular cell adhesion molecule 1 (VCAM1), VCAM1 (gene 7412); test: BSK_LPS_VCAM1: BioMAP Diversity Plus: LPS Assay for Vascular cell adhesion molecule 1 (VCAM1) Biomarker Activity (AID 2283086); details: primary human HUVEC with PBMC; actives raise or lower the signal
Outline: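 Primary human vascular co-culture (umbilical vein endothelium plus PBMC) stimulated with LPS received chemical; 24 h later VCAM-1 was read by ELISA. Overt cytotoxicity was assessed by sulforhodamine B staining of parallel cultures at the same time point.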

CD38, CD38 (gene 952) = test: BSK_SAg_CD38: BioMAP Diversity Plus: SAg Assay for CD38 Biomarker Activity (AID 2283087); details: primary human HUVEC with PBMC; actives raise or lower the signal
Outline: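 Fluorescence ELISA of cell-surface CD38 served as the read-out, with either increase or decrease fitted against DMSO controls. Cells were a human umbilical vein endothelium plus PBMC co-culture under SEB/TSST-1 stimulation, measured 24 h after dosing.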

CD40, CD40 (gene 958) [15] = test: BSK_SAg_CD40: BioMAP Diversity Plus: SAg Assay for CD40 Biomarker Activity (AID 2283088); details: primary human HUVEC with PBMC; actives raise or lower the signal
Outline: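 Compounds were dosed onto a human primary endothelial–PBMC co-culture, and after 24 h CD40 was quantified by ELISA using a fluorescence signal. Activity in either direction was fitted relative to DMSO.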

CD69, CD69 (gene 969) = test: BSK_SAg_CD69: BioMAP Diversity Plus: SAg Assay for CD69 Biomarker Activity (AID 2283089); details: primary human HUVEC with PBMC; actives raise or lower the signal;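 as to AC50: cell surface CD69 protein quantified by ELISA with fluorescence detection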
Outline: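 HUVEC co-cultured with PBMC were dosed with chemical, and CD69 was measured by ELISA with fluorescence read-out 24 h later. Bidirectional curve fitting used DMSO as negative control and activity baseline.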

[16] = read-out: Monocyte Chemoattractant Protein-1 (MCP1), CCL2 (gene 6347); test: BSK_SAg_MCP1: BioMAP Diversity Plus: SAg Assay for Monocyte Chemoattractant Protein-1 (MCP1) Biomarker Activity (AID 2283090); details: primary human HUVEC with PBMC; actives raise or lower the signal
Outline: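 MCP-1 levels in the endothelial–PBMC SAg co-culture were quantified by ELISA at 24 h post-dosing; both increases and decreases versus DMSO scored. Cytotoxicity monitored by SRB total protein in parallel cultures.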

[17] = read-out: Interleukin-1 alpha (IL1a), IL1A (gene 3552); test: BSK_LPS_IL1a: BioMAP Diversity Plus: LPS Assay for Interleukin-1 alpha (IL1a) Biomarker Activity (AID 2283080); details: primary human HUVEC with PBMC; actives raise or lower the signal
Outline: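 ELISA read-out of IL-1 alpha from a human primary vascular co-culture (endothelium plus PBMC) under LPS, sampled 24 hours post-dosing. Activity was fitted in both directions relative to DMSO controls.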

[18] = BSK_LPS_PGE2: BioMAP Diversity Plus: LPS Assay for Prostaglandin E2 (PGE2) Biomarker Activity (AID 2283082); details: primary human HUVEC with PBMC; actives raise or lower the signal;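 as to AC50: secreted prostaglandin E2 measured by ELISA in LPS-stimulated co-culture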
Outline: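 Endpoint derived from bidirectional curve fitting versus DMSO of ELISA-measured PGE2 in LPS-stimulated human primary vascular co-culture (HUVEC with PBMC) harvested at 24 h.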

Measured: AC50

Sequence of Tumor necrosis factor (Homo sapiens) (P01375 whole entry, looked up): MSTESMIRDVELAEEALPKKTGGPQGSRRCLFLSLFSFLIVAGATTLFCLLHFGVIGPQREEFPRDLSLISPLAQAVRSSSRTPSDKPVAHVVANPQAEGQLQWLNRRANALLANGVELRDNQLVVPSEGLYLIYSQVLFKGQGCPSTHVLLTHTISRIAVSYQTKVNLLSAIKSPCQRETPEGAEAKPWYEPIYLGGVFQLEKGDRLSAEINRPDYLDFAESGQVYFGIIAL
Sequence of E-selectin (Homo sapiens) (P16581 whole entry, looked up): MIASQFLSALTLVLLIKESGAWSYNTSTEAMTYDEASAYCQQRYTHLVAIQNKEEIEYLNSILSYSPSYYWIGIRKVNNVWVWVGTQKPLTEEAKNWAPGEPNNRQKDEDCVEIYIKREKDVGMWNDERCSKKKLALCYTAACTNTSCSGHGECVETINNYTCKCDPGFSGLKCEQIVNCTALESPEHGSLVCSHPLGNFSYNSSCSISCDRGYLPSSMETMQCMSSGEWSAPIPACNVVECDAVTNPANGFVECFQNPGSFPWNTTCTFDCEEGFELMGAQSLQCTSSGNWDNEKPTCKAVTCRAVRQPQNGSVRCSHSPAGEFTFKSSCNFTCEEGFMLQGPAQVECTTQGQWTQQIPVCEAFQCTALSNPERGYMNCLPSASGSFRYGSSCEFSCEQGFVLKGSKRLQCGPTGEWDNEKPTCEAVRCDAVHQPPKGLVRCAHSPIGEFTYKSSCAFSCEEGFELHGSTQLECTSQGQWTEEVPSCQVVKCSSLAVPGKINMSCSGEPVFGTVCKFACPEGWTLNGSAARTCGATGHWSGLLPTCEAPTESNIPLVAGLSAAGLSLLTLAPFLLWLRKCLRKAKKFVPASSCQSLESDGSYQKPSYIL

CC(C)(C)OOC(C)(C)CCC(C)(C)OOC(C)(C)C
inactive: [1] | [2] | [3] | [4] | [5] | CD40, CD40 (gene 958) [6] | [7] | [8] | [9] | [10] | [11] | [12] | [13] | [14] | CD38, CD38 (gene 952) | CD40, CD40 (gene 958) [15] | CD69, CD69 (gene 969) | [16]

Nc1ccc(Cl)cc1N
active: [4] 8.99 µM | [7] 4.45 µM | [18] 10 µM | [11] 2.96 µM | [14] 3.62 µM | CD69, CD69 (gene 969) 3.65 µM | [16] 3.7 µM
inactive: [1] | [2] | [3] | CD40, CD40 (gene 958) [6] | [8] | [9] | [17] | [10] | [12] | [13] | CD40, CD40 (gene 958) [15]

CCOC(=O)[C@]1(c2ccccc2)Oc2ccccc2[C@@H]1N
active: [4] 31 µM | CD40, CD40 (gene 958) [6] 32.9 µM | [8] 36.1 µM | CD38, CD38 (gene 952) 36.2 µM | [16] 30.1 µM
inactive: [1] | [2] | [3] | [7] | [9] | [17] | [10] | [18] | [11] | [12] | [13] | [14] | CD40, CD40 (gene 958) [15] | CD69, CD69 (gene 969)
